# Laboratory results reported in PubChem BioAssay (EPA / NIEHS).
# Several values for one entry are separate records, joined by “and”; a condition that tells them apart may be missing. Equal entries are not always repeated. Inconclusive results are not listed. Some compounds were tested as several samples or in several runs, with calls that do not always agree. Activity calls are given as the source filed them. How the source made its calls, unless noted: active means hit-call score of the fitted dose curve at least 0.9, where 1 is the maximum; inconclusive means response in the unintended direction; inactive means score below 0.9.
# Tests used:
# [1] = target: Estrogen receptor beta (Homo sapiens) (UniProt Q92731); assay: ATG_hERb_XSP2: Attagene TRANS-FACTORIAL Multi-Species (XSP2) HepG2 Assay for human Estrogen Receptor (ERb) (AID 2283813);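 further: actives raise reporter mRNA above DMSO so AC50 reflects agonist induction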
# Sequence of Estrogen receptor beta (Homo sapiens) (Q92731 whole entry, looked up, the tested form may be a part): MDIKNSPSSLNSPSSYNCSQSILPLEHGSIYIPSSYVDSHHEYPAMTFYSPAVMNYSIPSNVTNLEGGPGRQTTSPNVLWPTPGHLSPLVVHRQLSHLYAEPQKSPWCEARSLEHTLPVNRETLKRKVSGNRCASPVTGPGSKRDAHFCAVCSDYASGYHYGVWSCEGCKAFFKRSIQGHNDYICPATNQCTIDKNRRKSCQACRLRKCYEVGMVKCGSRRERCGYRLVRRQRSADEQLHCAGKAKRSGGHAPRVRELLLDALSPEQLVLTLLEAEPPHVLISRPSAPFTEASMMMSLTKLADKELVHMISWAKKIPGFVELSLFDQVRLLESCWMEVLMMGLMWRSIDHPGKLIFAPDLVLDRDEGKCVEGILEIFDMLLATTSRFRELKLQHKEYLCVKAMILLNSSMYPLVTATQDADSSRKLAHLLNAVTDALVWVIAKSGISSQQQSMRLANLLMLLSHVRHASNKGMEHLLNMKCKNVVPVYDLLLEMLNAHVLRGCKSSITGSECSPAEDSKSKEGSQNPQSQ
# Procedure, shortened: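 Transient TRANS reporter system in HepG2: after 24 h of chemical, RNA is reverse-transcribed, reporter cDNA amplified, FAM-labelled and sized by capillary electrophoresis. Induction of the human ERb-Gal4 reporter is measured relative to DMSO.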
# [2] = target: GAL4 Transcription Factor (Internal Marker), GAL4 (gene 855828) (UniProt P04386); assay: ATG_GAL4_XSP2: Attagene TRANS-FACTORIAL Multi-Species (XSP2) HepG2 Assay for GAL4 Transcription Factor (Internal Marker) (AID 2283814);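 further: GAL4 reporter mRNA background control in MRTU transfected cells not a receptor target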
# Sequence of GAL4 Transcription Factor (Internal Marker), GAL4 (gene 855828) (P04386 whole entry, looked up, the tested form may be a part): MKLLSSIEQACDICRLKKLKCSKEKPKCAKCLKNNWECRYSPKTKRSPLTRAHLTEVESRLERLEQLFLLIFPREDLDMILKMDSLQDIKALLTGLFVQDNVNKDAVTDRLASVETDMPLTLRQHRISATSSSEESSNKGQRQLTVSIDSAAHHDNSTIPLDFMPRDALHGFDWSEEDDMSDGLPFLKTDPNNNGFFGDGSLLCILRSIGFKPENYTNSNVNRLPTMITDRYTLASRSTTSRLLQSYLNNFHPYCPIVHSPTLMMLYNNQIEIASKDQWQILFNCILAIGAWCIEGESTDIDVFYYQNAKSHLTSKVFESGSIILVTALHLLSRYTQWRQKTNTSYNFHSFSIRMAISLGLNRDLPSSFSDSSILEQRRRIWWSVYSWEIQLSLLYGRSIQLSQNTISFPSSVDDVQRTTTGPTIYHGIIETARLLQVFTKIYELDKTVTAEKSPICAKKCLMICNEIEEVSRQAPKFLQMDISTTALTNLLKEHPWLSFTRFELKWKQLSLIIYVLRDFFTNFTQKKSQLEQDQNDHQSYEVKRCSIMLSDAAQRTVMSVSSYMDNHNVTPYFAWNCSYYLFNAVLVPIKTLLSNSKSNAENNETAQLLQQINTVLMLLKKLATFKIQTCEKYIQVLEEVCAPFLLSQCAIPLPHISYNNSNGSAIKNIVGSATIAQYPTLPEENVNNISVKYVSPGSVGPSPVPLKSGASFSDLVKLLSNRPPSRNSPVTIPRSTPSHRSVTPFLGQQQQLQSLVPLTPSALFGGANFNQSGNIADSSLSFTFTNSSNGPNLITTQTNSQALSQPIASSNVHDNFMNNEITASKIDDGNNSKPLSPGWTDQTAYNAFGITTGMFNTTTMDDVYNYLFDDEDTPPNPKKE
# Procedure, shortened: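 Background-control readout: gain-of-signal fitted against DMSO. After 24 h exposure of transfected HepG2 (MRTU, GAL4-UAS reporters; 3 nM 6-alpha-fluorotestosterone, 1.5 nM norgestrel present), transcripts quantified by RT-PCR and capillary electrophoresis fluorescence.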
# [3] = target: zebrafish Estrogen Receptor (ER1), esr1 (gene 259252) (UniProt P57717); assay: ATG_zfER1_XSP2: Attagene TRANS-FACTORIAL Multi-Species (XSP2) HepG2 Assay for zebrafish Estrogen Receptor (ER1) (AID 2283816)
# Sequence of zebrafish Estrogen Receptor (ER1), esr1 (gene 259252) (P57717 whole entry, looked up, the tested form may be a part): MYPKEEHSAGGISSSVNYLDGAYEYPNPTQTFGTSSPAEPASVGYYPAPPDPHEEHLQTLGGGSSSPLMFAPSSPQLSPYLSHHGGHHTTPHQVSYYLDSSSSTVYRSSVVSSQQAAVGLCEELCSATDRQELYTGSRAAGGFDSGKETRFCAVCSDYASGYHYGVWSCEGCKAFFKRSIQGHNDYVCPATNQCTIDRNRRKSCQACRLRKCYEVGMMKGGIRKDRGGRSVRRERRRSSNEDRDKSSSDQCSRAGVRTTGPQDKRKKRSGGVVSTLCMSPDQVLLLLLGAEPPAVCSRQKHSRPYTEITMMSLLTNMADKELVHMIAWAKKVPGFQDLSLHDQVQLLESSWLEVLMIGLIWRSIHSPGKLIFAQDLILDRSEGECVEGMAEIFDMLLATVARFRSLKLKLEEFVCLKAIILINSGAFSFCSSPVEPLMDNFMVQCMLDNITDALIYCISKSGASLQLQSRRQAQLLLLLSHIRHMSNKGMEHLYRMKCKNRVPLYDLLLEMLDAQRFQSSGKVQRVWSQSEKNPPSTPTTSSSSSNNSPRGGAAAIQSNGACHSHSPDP
# Procedure, shortened: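 After 24 h compound exposure, RNA from transfected HepG2 cells was reverse-transcribed and reporter transcripts resolved by capillary electrophoresis. The TRANS format reads exogenous zebrafish ER1-Gal4 chimera activity on GAL4-UAS elements; gain of signal against DMSO.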
# [4] = target: chicken Estrogen Receptor (ERa), ESR1 (gene 396099) (UniProt P06212); assay: ATG_chERa_XSP2: Attagene TRANS-FACTORIAL Multi-Species (XSP2) HepG2 Assay for chicken Estrogen Receptor (ERa) (AID 2283817);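 further: actives raise reporter signal above DMSO so AC50 reflects ER activation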
# Sequence of chicken Estrogen Receptor (ERa), ESR1 (gene 396099) (P06212 whole entry, looked up, the tested form may be a part): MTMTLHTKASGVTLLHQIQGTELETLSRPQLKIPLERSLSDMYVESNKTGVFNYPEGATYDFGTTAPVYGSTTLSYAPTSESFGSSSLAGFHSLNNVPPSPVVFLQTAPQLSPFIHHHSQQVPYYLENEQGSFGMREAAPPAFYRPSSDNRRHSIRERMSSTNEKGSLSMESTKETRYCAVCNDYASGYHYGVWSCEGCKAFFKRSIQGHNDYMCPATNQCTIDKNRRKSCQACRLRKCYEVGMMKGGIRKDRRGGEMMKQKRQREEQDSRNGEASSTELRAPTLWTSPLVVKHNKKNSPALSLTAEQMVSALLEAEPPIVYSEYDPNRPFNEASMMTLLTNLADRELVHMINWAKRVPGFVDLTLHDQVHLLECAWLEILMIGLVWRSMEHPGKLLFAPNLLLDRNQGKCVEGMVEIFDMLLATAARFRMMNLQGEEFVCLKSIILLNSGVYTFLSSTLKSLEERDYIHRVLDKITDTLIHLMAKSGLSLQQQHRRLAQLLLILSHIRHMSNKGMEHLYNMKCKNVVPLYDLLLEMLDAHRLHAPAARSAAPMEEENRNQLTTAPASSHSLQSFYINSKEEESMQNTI
# Procedure, shortened: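 Reporter mRNA induction read by RT-PCR, fluorescent labelling and capillary electrophoresis after 24 h exposure; positive-direction fit against DMSO baseline. HepG2 cells transfected with multiplexed GAL4-UAS units including chicken ERa chimera; medium contained 3 nM 6-alpha-fluorotestosterone plus 1.5 nM norgestrel.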
# [5] = test system: chicken Androgen Receptor (AR), gene 422165; assay: ATG_chAR_XSP2: Attagene TRANS-FACTORIAL Multi-Species (XSP2) HepG2 Assay for chicken Androgen Receptor (AR) (AID 2283819);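 further: hits raise reporter mRNA above DMSO so potency is for activation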
# Procedure, shortened: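 Readout is reporter mRNA induction via RT-PCR/capillary electrophoresis after 24 h chemical exposure, positive direction relative to DMSO. Transiently transfected HepG2 express chimeric chicken AR–GAL4; AR stimulated by 3 nM 6-alpha-fluorotestosterone and 1.5 nM norgestrel.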
# [6] = test system: frog Estrogen Receptor (ER), gene 398734; assay: ATG_frER1_XSP2: Attagene TRANS-FACTORIAL Multi-Species (XSP2) HepG2 Assay for frog Estrogen Receptor (ER) (AID 2283821);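 further: hits raise reporter mRNA above DMSO baseline so potency means agonist or activator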
# Procedure, shortened: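 HepG2 cells transiently transfected with multiplexed GAL4-UAS reporter units expressing chimeric NR-Gal4 proteins (TRANS format) were dosed for 24 h. Reporter mRNA was quantified by RT-PCR, FAM primer extension, HpaI digestion and capillary electrophoresis; gain of signal relative to DMSO.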
# [7] = test system: zebrafish Estrogen Receptor (ER2b), gene 317733; assay: ATG_zfER2b_XSP2: Attagene TRANS-FACTORIAL Multi-Species (XSP2) HepG2 Assay for zebrafish Estrogen Receptor (ER2b) (AID 2283823);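 further: fitted upward as reporter gain over DMSO so potency reflects activation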
# Procedure, shortened: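 Transcriptional induction measured as reporter mRNA (RT-PCR, fluorescent capillary electrophoresis) in transiently transfected HepG2 cells after 24 h dosing; DMSO served as negative control and baseline.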
# [8] = target: Estrogen receptor (Homo sapiens) (UniProt P03372); assay: ATG_hERa_XSP2: Attagene TRANS-FACTORIAL Multi-Species (XSP2) HepG2 Assay for human Estrogen Receptor (ERa) (AID 2283827)
# Procedure, shortened: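 Trans-activation of exogenous human ERa-Gal4 chimera read in HepG2 as reporter transcript after 24 h exposure; medium included 3 nM 6-alpha-fluorotestosterone and 1.5 nM norgestrel. Quantified by RT-PCR with capillary electrophoresis, positive-direction fitting against DMSO.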
# [9] = test system: frog Estrogen Receptor (ER2), gene 100174814; assay: ATG_frER2_XSP2: Attagene TRANS-FACTORIAL Multi-Species (XSP2) HepG2 Assay for frog Estrogen Receptor (ER2) (AID 2283828)
# Procedure, shortened: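 Read-out: reporter transcript levels by RT-PCR with 6-FAM primer extension, HpaI digestion and capillary electrophoresis, scored as induction over DMSO control. Transfected HepG2 carrying Xenopus ER2–GAL4 chimera; compounds incubated 24 h.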
# [10] = target: Peroxisome proliferator-activated receptor gamma (Homo sapiens) (UniProt P37231); assay: ATG_hPPARg_XSP2: Attagene TRANS-FACTORIAL Multi-Species (XSP2) HepG2 Assay for human Peroxisome Proliferator-activated Receptor gamma (PPARg) (AID 2283829);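 further: actives raise reporter mRNA above DMSO so AC50 reflects PPARg activation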
# Sequence of Peroxisome proliferator-activated receptor gamma (Homo sapiens) (P37231 whole entry, looked up, the tested form may be a part): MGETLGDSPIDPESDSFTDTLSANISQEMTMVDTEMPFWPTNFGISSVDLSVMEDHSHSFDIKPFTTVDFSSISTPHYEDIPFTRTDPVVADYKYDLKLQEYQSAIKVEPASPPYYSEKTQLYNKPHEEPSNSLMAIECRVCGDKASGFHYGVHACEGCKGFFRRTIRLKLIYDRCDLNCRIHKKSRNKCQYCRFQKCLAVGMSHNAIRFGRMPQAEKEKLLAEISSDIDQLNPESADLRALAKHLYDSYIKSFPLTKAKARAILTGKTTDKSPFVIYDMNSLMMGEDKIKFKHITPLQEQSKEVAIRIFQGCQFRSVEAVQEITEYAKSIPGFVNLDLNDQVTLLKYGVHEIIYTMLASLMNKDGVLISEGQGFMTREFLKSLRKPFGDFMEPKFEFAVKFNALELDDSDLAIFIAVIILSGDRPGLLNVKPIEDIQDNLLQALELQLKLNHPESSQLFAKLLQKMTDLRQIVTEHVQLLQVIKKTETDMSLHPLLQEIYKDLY
# Procedure, shortened: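 Human HepG2 cells carried transiently transfected Gal4 reporter units and were treated with chemical for 24 h alongside androgen-receptor stimulants (3 nM 6-alpha-fluorotestosterone, 1.5 nM norgestrel). Reporter transcripts were detected by RT-PCR with capillary electrophoresis, analysed in the positive direction against DMSO.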
# [11] = target: mouse Peroxisome Proliferator-activated Receptor gamma (PPARg), Pparg (gene 19016) (UniProt P37238); assay: ATG_mPPARg_XSP2: Attagene TRANS-FACTORIAL Multi-Species (XSP2) HepG2 Assay for mouse Peroxisome Proliferator-activated Receptor gamma (PPARg) (AID 2283830);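 further: hits are gains in reporter mRNA above DMSO so AC50 marks activation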
# Sequence of mouse Peroxisome Proliferator-activated Receptor gamma (PPARg), Pparg (gene 19016) (P37238 whole entry, looked up, the tested form may be a part): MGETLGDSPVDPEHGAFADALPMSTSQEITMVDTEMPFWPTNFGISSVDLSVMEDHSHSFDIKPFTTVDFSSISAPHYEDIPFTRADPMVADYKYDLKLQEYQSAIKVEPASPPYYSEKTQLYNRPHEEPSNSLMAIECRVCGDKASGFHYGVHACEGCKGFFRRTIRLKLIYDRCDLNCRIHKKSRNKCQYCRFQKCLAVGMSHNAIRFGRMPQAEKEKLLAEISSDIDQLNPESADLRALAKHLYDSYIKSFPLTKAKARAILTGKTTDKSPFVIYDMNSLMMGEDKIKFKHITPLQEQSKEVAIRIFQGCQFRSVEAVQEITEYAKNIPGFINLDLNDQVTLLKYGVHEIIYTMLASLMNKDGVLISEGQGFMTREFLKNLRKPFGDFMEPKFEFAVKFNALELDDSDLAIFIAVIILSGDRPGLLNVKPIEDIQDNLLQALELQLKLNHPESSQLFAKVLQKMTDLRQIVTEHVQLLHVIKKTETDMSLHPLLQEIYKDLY
# Procedure, shortened: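 Multiplexed TRANS reporter readout: after 24 h chemical exposure of transfected HepG2 cells (with 3 nM 6-alpha-fluorotestosterone, 1.5 nM norgestrel present), RNA reverse-transcribed, amplified, 6-FAM-labelled and resolved by capillary electrophoresis; mouse PPARg-Gal4 induction scored against DMSO.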
# [12] = target: Nuclear receptor subfamily 1 group I member 2 (Mus musculus) (UniProt O54915); assay: ATG_mPXR_XSP2: Attagene TRANS-FACTORIAL Multi-Species (XSP1) HepG2 Assay for mouse Pregnane X Receptor (PXR) (AID 2283831)
# Sequence of Nuclear receptor subfamily 1 group I member 2 (Mus musculus) (O54915 whole entry, looked up): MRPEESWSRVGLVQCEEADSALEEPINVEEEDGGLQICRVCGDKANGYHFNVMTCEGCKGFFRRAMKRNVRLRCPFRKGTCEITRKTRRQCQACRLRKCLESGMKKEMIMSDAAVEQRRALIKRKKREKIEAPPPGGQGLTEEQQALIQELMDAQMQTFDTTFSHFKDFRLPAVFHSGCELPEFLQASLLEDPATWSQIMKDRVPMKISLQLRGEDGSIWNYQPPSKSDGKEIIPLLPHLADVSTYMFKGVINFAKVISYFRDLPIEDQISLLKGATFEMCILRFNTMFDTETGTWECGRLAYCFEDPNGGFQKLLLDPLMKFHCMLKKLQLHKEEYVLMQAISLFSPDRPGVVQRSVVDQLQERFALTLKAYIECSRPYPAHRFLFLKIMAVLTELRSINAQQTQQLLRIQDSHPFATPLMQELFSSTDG
# Procedure, shortened: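 Fluorescence signals from capillary electrophoresis of RT-PCR-amplified reporter mRNA give the readout, gain-of-signal versus DMSO. Transfected HepG2 cells, 24 h dosing, medium contained 3 nM 6-alpha-fluorotestosterone and 1.5 nM norgestrel.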
# [13] = target: zebrafish Thyroid Hormone Receptor alpha (TRa), thraa (gene 30670) (UniProt Q98867); assay: ATG_zfTRa_XSP2: Attagene TRANS-FACTORIAL Multi-Species (XSP1) HepG2 Assay for zebrafish Thyroid Hormone Receptor alpha (TRa) (AID 2283832);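 further: actives raise zebrafish TRa-Gal4 reporter transcript above DMSO baseline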
# Sequence of zebrafish Thyroid Hormone Receptor alpha (TRa), thraa (gene 30670) (Q98867 whole entry, looked up, the tested form may be a part): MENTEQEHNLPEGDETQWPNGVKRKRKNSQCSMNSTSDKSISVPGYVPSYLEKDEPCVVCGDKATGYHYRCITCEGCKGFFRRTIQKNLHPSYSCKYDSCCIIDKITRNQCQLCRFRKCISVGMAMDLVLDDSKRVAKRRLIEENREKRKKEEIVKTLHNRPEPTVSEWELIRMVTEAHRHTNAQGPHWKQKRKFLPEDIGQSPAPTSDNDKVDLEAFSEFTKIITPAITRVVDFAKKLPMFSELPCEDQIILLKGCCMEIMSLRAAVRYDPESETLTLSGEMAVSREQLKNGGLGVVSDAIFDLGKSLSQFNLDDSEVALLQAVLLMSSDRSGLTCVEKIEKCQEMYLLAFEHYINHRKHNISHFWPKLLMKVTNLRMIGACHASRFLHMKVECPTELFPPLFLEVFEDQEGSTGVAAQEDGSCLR
# Procedure, shortened: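 Multiplexed TRANS reporter format in HepG2; the medium also contained 3 nM 6-alpha-fluorotestosterone and 1.5 nM norgestrel. Reporter mRNA after 24 h read by RT-PCR and capillary electrophoresis, scored as induction over DMSO.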
# [14] = test system: zebrafish Peroxisome Proliferator-activated Receptor gamma (PPARg), gene 557037; assay: ATG_zfPPARg_XSP2: Attagene TRANS-FACTORIAL Multi-Species (XSP2) HepG2 Assay for zebrafish Peroxisome Proliferator-activated Receptor gamma (PPARg) (AID 2283833);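 further: reporter mRNA from a zebrafish PPARg GAL4 chimera measured by RT-PCR and capillary electrophoresis; actives increase reporter signal over DMSO so AC50 reflects activation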
# Procedure, shortened: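 HepG2, transient MRTU transfection, 24 h compound; zfPPARg-GAL4 reporter mRNA by RT-PCR + capillary electrophoresis; gain-of-signal vs DMSO.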
# [15] = test system: turtle Thyroid Hormone Receptor, alpha (TRa), gene 101949057; assay: ATG_trTRa_XSP2: Attagene TRANS-FACTORIAL Multi-Species (XSP1) HepG2 Assay for turtle Thyroid Hormone Receptor, alpha (TRa) (AID 2283834);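 further: hits raise reporter mRNA over the DMSO baseline so AC50 marks activators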
# Procedure, shortened: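 Multiplexed TRANS reporter assay; HepG2 carrying NR-Gal4 constructs treated 24 h. mRNA of the GAL4-UAS reporter quantified via labelled RT-PCR fragments on a genetic analyzer, vs DMSO negative control.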
# [16] = ATG_M_61_XSP2: Attagene TRANS-FACTORIAL Multi-Species (XSP2) HepG2 Assay for M61 Transcription Factor (Internal Marker) (AID 2283835; active means hit-call score of the fitted dose curve at least 0.9, where 1 is the maximum; inactive means score below 0.9;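 further: active means a rise in signal above the DMSO baseline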)
# Procedure, shortened: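 Internal background marker, read as RT-PCR/capillary-electrophoresis reporter mRNA 24 h post-dose in transiently transfected HepG2 cells. Androgen receptor stimulated with 3 nM 6-alpha-fluorotestosterone plus 1.5 nM norgestrel; gain of signal versus DMSO analysed.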
# [17] = target: zebrafish Thyroid Hormone Receptor beta (TRb), thrb (gene 30607) (UniProt Q9PVE4); assay: ATG_zfTRb_XSP2: Attagene TRANS-FACTORIAL Multi-Species (XSP1) HepG2 Assay for zebrafish Thyroid Hormone Receptor beta (TRb) (AID 2283836)
# Sequence of zebrafish Thyroid Hormone Receptor beta (TRb), thrb (gene 30607) (Q9PVE4 whole entry, looked up): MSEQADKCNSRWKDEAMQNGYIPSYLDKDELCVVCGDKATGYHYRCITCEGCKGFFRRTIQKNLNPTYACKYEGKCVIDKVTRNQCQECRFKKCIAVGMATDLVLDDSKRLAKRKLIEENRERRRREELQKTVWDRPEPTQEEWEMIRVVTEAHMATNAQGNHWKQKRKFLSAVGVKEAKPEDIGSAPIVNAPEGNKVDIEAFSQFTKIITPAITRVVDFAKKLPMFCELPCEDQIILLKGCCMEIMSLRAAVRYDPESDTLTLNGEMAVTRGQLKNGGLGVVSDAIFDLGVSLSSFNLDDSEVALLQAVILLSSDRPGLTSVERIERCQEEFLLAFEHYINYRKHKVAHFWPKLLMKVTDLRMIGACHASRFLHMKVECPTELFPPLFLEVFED
# Procedure, shortened: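 Multiplexed trans-activation in HepG2 cells, 24 h treatment, with reporter mRNA read by RT-PCR and capillary electrophoresis. Gain-of-signal against DMSO.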
# [18] = test system: zebrafish Estrogen Receptor (ER2a), gene 317734; assay: ATG_zfER2a_XSP2: Attagene TRANS-FACTORIAL Multi-Species (XSP2) HepG2 Assay for zebrafish Estrogen Receptor (ER2a) (AID 2283818);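 further: hits raise reporter mRNA so AC50 reflects activation of zebrafish ER2a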
# Procedure, shortened: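 Multiplexed trans-reporter readout: RT-PCR then capillary electrophoresis of reporter transcripts after 24 h compound treatment. Human HepG2 carries transfected zebrafish ER2a-Gal4 chimera; 3 nM 6-alpha-fluorotestosterone plus 1.5 nM norgestrel present. Induction scored against DMSO.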
# [19] = ATG_M_19_XSP2: Attagene TRANS-FACTORIAL Multi-Species (XSP2) HepG2 Assay for M32 Transcription Factor (Internal Marker) (AID 2283822)
# Procedure, shortened: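 Internal background marker in a multi-species nuclear receptor TRANS panel: transfected HepG2 cells exposed 24 h, with 3 nM 6-alpha-fluorotestosterone and 1.5 nM norgestrel present. Readout is RT-PCR of reporter transcripts resolved by capillary electrophoresis, gain-of-signal versus DMSO.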
# [20] = ATG_XTT_Cytotoxicity_XSP2: Cytotoxicity Assessment in the Attagene TRANS-FACTORIAL Multi-Species (XSP2) HepG2 Assay (AID 2283837)
# Procedure, shortened: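 XTT-based cell number read-out in human HepG2 liver cells carrying transfected reporter units, measured 24 h after chemical dosing. Activity is signal loss versus DMSO baseline.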
structure (smiles),measurement,setting,value
O=P(OC(CCl)CCl)(OC(CCl)CCl)OC(CCl)CCl,outcome,[1],inactive
same,outcome,[2],inactive
same,outcome,[3],inactive
same,outcome,[4],inactive
same,outcome,[5],inactive
same,outcome,[6],inactive
same,outcome,[7],inactive
same,AC50,[8],7.39 µM (active)
same,outcome,[9],inactive
same,AC50,[10],50.5 µM (active)
same,AC50,[11],26.2 µM (active)
same,AC50,[12],703 nM (active)
same,outcome,[13],inactive
same,outcome,[14],inactive
same,outcome,[15],inactive
same,outcome,[16],inactive
same,outcome,[17],inactive
Clc1nc(Cl)c(Cl)c(Cl)c1Cl,outcome,[1],inactive
same,outcome,[3],inactive
same,AC50,[4],26.6 µM (active) and 86.3 µM (active)
same,outcome,[18],inactive
same,AC50,[6],100 µM (active)
same,outcome,[6],inactive
same,outcome,[19],inactive
same,AC50,[7],184 µM (active)
same,outcome,[7],inactive
same,AC50,[9],26 µM (active)
same,AC50,[10],1.04 µM (active) and 14.9 µM (active)
same,AC50,[11],1.48 µM (active) and 2.05 µM (active)
same,outcome,[12],inactive
same,outcome,[13],inactive
same,outcome,[14],inactive
same,outcome,[17],inactive
same,outcome,[20],inactive
Oc1ccc2c(c1)-c1ccccc1C2,AC50,[1],5.52 µM (active) and 2.58 µM (active)
same,AC50,[3],14.7 µM (active) and 6.87 µM (active)
same,AC50,[4],4.69 µM (active) and 2.17 µM (active)
same,AC50,[18],2.55 µM (active)
same,outcome,[18],inactive
same,AC50,[6],4.78 µM (active) and 2.89 µM (active)
same,AC50,[7],21.4 µM (active) and 12.1 µM (active)
same,AC50,[9],6.95 µM (active) and 3.52 µM (active)
same,AC50,[10],19.8 µM (active) and 28.4 µM (active)
same,AC50,[11],43.9 µM (active) and 49.3 µM (active)
same,AC50,[12],17.1 µM (active) and 44.2 µM (active)
same,outcome,[13],inactive
same,outcome,[15],inactive
same,outcome,[16],inactive
same,outcome,[17],inactive
same,outcome,[20],inactive
